From PubChem BioAssay (Tox21)
Inconclusive results are not listed. Calls of active or inactive are those of the source. Unless noted, calls come from the whole dose curve; as a rule, active = well fitted curve in the direction sought with a large enough effect in the repeat runs; inconclusive = weak or mixed curves; inactive = no such curve, though single readings can be large; an effect the other way counts as inactive or inconclusive.

Key:
[1] = target: Luciferin 4-monooxygenase (Photinus pyralis) (UniProt P08659); test: qHTS assay to identify small molecule inhibitors of firefly luciferase (AID 1224835); note: nearly all actives have a fitted effect of over 25% in size; note: potency is the fitted concentration of half-maximal effect
Sequence of Luciferin 4-monooxygenase (Photinus pyralis) (P08659 whole entry, looked up): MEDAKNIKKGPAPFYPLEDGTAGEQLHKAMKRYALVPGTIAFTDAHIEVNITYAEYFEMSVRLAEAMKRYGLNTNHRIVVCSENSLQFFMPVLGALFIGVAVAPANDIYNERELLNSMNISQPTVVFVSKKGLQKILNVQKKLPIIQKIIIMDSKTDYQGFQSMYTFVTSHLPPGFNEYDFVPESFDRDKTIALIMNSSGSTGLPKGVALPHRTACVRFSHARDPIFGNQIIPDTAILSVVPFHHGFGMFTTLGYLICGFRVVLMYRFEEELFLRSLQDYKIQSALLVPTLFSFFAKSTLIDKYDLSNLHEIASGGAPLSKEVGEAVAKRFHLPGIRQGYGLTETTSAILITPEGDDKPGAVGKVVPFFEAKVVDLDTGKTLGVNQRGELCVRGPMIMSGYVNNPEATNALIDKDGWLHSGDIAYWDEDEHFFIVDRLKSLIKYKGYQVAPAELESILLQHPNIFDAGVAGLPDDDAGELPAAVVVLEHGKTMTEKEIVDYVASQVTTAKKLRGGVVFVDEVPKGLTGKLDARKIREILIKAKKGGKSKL
Outline: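 Quantitative HTS format; KM concentrations of both substrates. Purified P. pyralis FLuc activity quantified from luminescence images.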

[2] = qHTS assay to identify small molecule agonists of the constitutive androstane receptor (CAR) signaling pathway - cell viability counter screen (AID 1224836); note: nearly all actives have a fitted effect of over 45% in size
Outline: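 Cells were seeded and incubated 4 hrs. Compounds were added across 15 concentrations together with PK11195 at 0.75 uM final. Plates were incubated 23 hrs at 37 C. CellTiter-Fluor was added and fluorescence measured.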

[3] = qHTS assay to identify small molecule antagonists of the constitutive androstane receptor (CAR) signaling pathway - cell viability counter screen (AID 1224837); note: nearly all actives have a fitted effect of over 45% in size
Outline: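 Cytotoxicity counter-screen: CellTiter-Fluor fluorescence after 23 h compound exposure (15-point qHTS) in double-stable HepG2-CYP2B6-hCAR cells, with 50 nM CITCO added.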

[4] = target: Nuclear receptor subfamily 1 group I member 3 (Homo sapiens) (UniProt Q14994); test: qHTS assay to identify small molecule antagonists of the constitutive androstane receptor (CAR) signaling pathway (AID 1224838);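 note: HepG2 cells stably expressing hCAR with CYP2B6 luciferase reporter stimulated by CITCO; nearly all actives have a fitted effect of over 40% in size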
Sequence of Nuclear receptor subfamily 1 group I member 3 (Homo sapiens) (Q14994 whole entry, looked up): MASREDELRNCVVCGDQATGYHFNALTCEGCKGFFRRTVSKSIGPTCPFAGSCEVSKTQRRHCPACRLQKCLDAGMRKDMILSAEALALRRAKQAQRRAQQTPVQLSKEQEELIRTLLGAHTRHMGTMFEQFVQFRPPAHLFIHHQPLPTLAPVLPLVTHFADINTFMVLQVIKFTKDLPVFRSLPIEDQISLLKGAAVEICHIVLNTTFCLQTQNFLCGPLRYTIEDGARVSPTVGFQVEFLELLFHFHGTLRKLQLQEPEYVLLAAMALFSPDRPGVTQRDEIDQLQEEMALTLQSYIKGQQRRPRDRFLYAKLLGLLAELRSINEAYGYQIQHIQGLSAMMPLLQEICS
Outline: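 Antagonism measured as luciferase signal (ONE-Glo, 30 min, room temperature) in CAR-stimulated cells: HepG2-CYP2B6-hCAR double-stable line exposed 24 hr at 37 C to compound in a 15-point series plus 50 nM CITCO.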

[5] = target: Nuclear receptor subfamily 1 group I member 3 (Homo sapiens) (UniProt Q14994); test: qHTS assay to identify small molecule agonists of the constitutive androstane receptor (CAR) signaling pathway (AID 1224839);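 note: HepG2 cells stably carrying human CAR and a CYP2B6 luciferase reporter; nearly all actives have a fitted effect of over 15% in size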
Outline: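 Cells were plated and incubated 4 hrs, then dosed with compounds at 15 concentrations. PK11195 was added to 0.75 uM final. After 24 hrs at 37 C, luciferase luminescence was measured.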

[6] = qHTS assay to identify small molecule antagonists of the estrogen related receptor signaling pathway with the pleiotropic PPARgamma coactivator (PGC) from Tox21 10K library - cell viability counter screen (AID 1224840; active = well fitted cell-killing curve with a large enough effect in the repeat runs, not every such curve was filed as active; note: nearly all actives have a fitted effect of over 40% in size)
Outline: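 Counter-screen for cytotoxicity: after 17.5 h compound exposure at 37 C, CellTiter-Fluor reagent added to PGC/ERR cells for 30 min and fluorescence read. Cells were seeded at 2,000 per well 6 h before dosing.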

[7] = qHTS assay to identify small molecule agonists of the hypoxia (HIF-1) signaling pathway - cell viability counter screen (AID 1224844; calls by dose curve; note: nearly all actives have a fitted effect of over 50% in size)
Outline: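 Cytotoxicity measured by CellTiter-Glo ATP luminescence in the wells also read for beta-lactamase signal. Cells were HRE-bla ME-180 (2,000/well, 0.5% dialyzed FBS), exposed to compounds for 17 h at 37C.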

[8] = qHTS assay to identify small molecule agonists of H2AX (AID 1224845; active = well fitted activation curve with a large enough effect in the signal ratio in the repeat runs, not every such curve was filed as active; the % refers to the signal ratio)
Outline: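 Wild-type CHO-K1 cells plated overnight, then exposed 3 hr at 37C to compounds at 15 concentrations (0.76% DMSO). Lysed, then HTRF anti-pH2AX(S139)-cryptate/anti-H2AX-d2 detection after 24 hr at room temperature; emissions 665 and 620 nm.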

[9] = qHTS assay to identify small molecule agonists of H2AX - cell viability counter screen (AID 1224847; calls by dose curve; note: top concentration of the series differs between compounds; nearly all actives have a fitted effect of over 30% in size)
Outline: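 Cytotoxicity counter screen in wild-type CHO-K1 cells: a 3 hr compound treatment at 37C across 15 concentrations, followed by CellTiter-Glo luminescence to gauge viable cells.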

[10] = qHTS RealTime-Glo MT Cell Viability Assay in HepG2 cells - 24 hour (AID 1224867); note: nearly all actives have a fitted effect of over 50% in size
Outline: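 Viability was tracked continuously by NanoLuc luminescence from prosubstrate reduced by living HepG2 cells, at successive time points over 40 h of compound exposure. Cells with reagent were preincubated 5 h at 37 °C before compound addition.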

[11] = qHTS RealTime-Glo MT Cell Viability Assay in HEK293 cells - 32 hour (AID 1224868); note: top concentration of the series differs between compounds; nearly all actives have a fitted effect of over 50% in size
Outline: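 Viability tracked continuously by luminescence as live cells reduce a prosubstrate for NanoLuc; HEK293 cells preincubated 5 h, compound-treated at 37 C, and read at 0, 8, 16, 24, 32 and 40 h.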

[12] = A CellTox Green Cytotoxicity Assay to monitor cytotoxicity in HEK293 cells - 0 hour (AID 1224869); note: nearly all actives have a fitted effect of over 50% in size
Outline: (§1)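 Fluorescence from a DNA-binding dye excluded by viable cells was measured repeatedly in the same HEK293 wells (600 cells/well) during continuous compound exposure at 37 C. Each assay gives one read point: 0, 8, 16, 24, 32 or 40 h.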

[13] = qHTS RealTime-Glo MT Cell Viability Assay in HepG2 cells - 40 hour (AID 1224870); note: nearly all actives have a fitted effect of over 50% in size
Outline: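 HepG2 cells mixed with RealTime-Glo MT reagents (NanoLuc plus cell-permeant prosubstrate) were seeded at 600 cells/well, incubated 5 h at 37 C/5% CO2, then pinned with compounds in DMSO; nonlytic luminescence tracked viability during 40 h treatment.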

[14] = A CellTox Green Cytotoxicity Assay to monitor cytotoxicity in HEK293 cells - 40 hour (AID 1224871); note: nearly all actives have a fitted effect of over 45% in size
Outline: as §1

[15] = target: Thyrotropin receptor (Homo sapiens) (UniProt P16473); test: qHTS assay to identify small molecule agonists of the thyroid stimulating hormone receptor (TSHR) signaling pathway (AID 1224843; calls by dose curve; note: nearly all actives have a fitted effect of over 45% in size)
Sequence of Thyrotropin receptor (Homo sapiens) (P16473 whole entry, looked up): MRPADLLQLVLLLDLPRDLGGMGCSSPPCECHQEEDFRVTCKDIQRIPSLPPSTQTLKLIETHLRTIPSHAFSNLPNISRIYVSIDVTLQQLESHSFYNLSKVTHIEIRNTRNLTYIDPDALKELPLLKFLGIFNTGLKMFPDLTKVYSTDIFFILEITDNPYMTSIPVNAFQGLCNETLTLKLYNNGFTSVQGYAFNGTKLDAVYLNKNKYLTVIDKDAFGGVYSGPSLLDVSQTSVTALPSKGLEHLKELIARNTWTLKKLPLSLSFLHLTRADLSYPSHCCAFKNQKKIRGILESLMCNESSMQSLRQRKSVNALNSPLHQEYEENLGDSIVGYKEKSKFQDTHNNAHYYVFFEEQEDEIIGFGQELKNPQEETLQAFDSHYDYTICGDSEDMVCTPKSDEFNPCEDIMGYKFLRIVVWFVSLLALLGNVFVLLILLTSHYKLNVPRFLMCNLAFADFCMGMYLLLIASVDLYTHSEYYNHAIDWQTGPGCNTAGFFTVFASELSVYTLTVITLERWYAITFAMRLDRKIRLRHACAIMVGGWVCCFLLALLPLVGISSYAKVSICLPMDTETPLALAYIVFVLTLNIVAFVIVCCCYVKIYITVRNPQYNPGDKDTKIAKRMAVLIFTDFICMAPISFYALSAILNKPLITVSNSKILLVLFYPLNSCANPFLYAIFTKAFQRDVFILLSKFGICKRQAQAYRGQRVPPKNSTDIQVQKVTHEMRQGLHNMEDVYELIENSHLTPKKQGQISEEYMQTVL
Outline: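 Using 15 concentrations per compound in triplicate, cAMP production was monitored in TSHR-HEK293 cells after 30 min compound incubation at RT; HTRF reagents followed, with fluorescence intensity recorded after 1 h.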

[16] = qHTS assay to identify small molecule agonists of the hypoxia (HIF-1) signaling pathway (AID 1224846; active = well fitted activation curve with a large enough effect in the signal ratio in the repeat runs, not every such curve was filed as active; the % refers to the signal ratio)
Outline: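 Compounds added to ME-180 cells carrying hypoxia-response-element beta-lactamase reporter (0.5% dialyzed FBS, 5 h preplating), 17 h at 37C; agonist activity detected by CCF4-AM B/G FRET read-out.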

[17] = qHTS assay to identify small molecule antagonists of the estrogen related receptor signaling pathway with the pleiotropic PPARgamma coactivator (PGC) from Tox21 10K library (AID 1224841; call rule not given here)
Outline: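 Luminescence (One-Glo, 30 min at room temperature) after 18 h compound treatment at 37 C of PGC/ERR reporter cells plated at 2,000 cells/well and settled 6 h beforehand.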

[18] = qHTS assay to identify small molecule agonists of the estrogen related receptor signaling pathway with the pleiotropic PPARgamma coactivator (PGC) from Tox21 10K library (AID 1224842); note: nearly all actives have a fitted effect of over 15% in size
Outline: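 PGC/ERR reporter cells (NTP line) were seeded 2,000 per well, rested 6 h at 37 C/5% CO2, then pin-dosed with compounds in DMSO for 18 h at 37 C; luciferase read by One-Glo luminescence after 30 min at room temperature.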

[19] = qHTS assay to identify small molecule antagonists of the estrogen related receptor (ERR) signaling pathway from Tox21 library (AID 1224848); note: nearly all actives have a fitted effect of over 50% in size
Outline: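 Tox21 10K compounds in DMSO tested for ERR pathway antagonism in NTP's ERR cell line; 18 h, 37 C exposure; ONE-Glo luminescence.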

[20] = qHTS assay to identify small molecule agonists of the estrogen related receptor (ERR) signaling pathway from Tox21 library (AID 1224849; calls by dose curve; note: nearly all actives have a fitted effect of over 15% in size); settings: ERR reporter cell line, ONE-Glo luciferase, 18 h; at 92.4 µM (top of the series) unless noted
Outline: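 Luminescent agonist read-out (One-Glo, 30-minute room-temperature incubation) following 18-hour compound treatment at 37 C of the ERR cell line, which had been plated 6 hours before dosing.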
% is set by controls: 0 for no effect and ±100 for the full control effect.

CO[C@@]1(NC(=O)CSCC#N)C(=O)N2C(C(=O)O)=C(CSc3nnnn3C)CS[C@@H]21
inactive: Potency [1] | Potency [2] | Potency [3] | Potency [4] | Potency [5] | Potency [6] | Potency [7] | Potency [8] | Potency [9] | Potency [10] | Potency [11] | Potency [12] | Potency [13] | Potency [14]

O=C(O)[C@@H]1CSCN1
inactive: Potency [1] | Potency [2] | Potency [3] | Potency [4] | Potency [5] | Potency [6] | Potency [15] | Potency [7] | outcome [16] | Potency [9] | Potency [10] | Potency [11] | Potency [12] | Potency [13] | Potency [14]

CC(C)=CCCC(C)CCOC=O (stereo unspecified)
inactive: Potency [1] | Potency [2] | Potency [3] | Potency [4] | Potency [5] | Potency [6] | Potency [15] | Potency [7] | Potency [8] | outcome [16] | Potency [10] | Potency [11] | Potency [12] | Potency [14]

CCCCC1CCC(=O)O1 (stereo unspecified)
inactive: Potency [1] | Potency [2] | Potency [3] | Potency [4] | Potency [6] | Potency [17] | Potency [18] | Potency [15] | outcome [16] | Potency [9] | Potency [19] | activity change, positive = activation [20] -0.824% | Potency [10] | Potency [11] | Potency [12] | Potency [13] | Potency [14]

Cc1cn([C@@H]2O[C@H](CO)[C@@H](O)[C@@H]2F)c(=O)[nH]c1=O
inactive: Potency [1] | Potency [2] | Potency [3] | Potency [4] | Potency [5] | Potency [6] | Potency [15] | Potency [7] | outcome [16] | Potency [9] | Potency [10] | Potency [11] | Potency [12] | Potency [13] | Potency [14]

Nc1cccc(S(=O)(=O)O)c1
inactive: Potency [1] | Potency [2] | Potency [3] | Potency [4] | Potency [5] | Potency [6] | Potency [15] | Potency [8] | outcome [16] | Potency [9] | Potency [10] | Potency [11] | Potency [12] | Potency [13] | Potency [14]

O=c1[nH]cnc2c1ncn2[C@@H]1O[C@H](CO)[C@@H](O)[C@H]1O
inactive: Potency [1] | Potency [2] | Potency [3] | Potency [4] | Potency [6] | Potency [17] | Potency [18] | Potency [15] | Potency [7] | Potency [8] | outcome [16] | Potency [9] | Potency [19] | activity change, positive = activation [20] 2.74% [at 42.5 µM] | Potency [10] | Potency [11] | Potency [12] | Potency [13] | Potency [14]

CCC/C=C/CO
inactive: Potency [1] | Potency [2] | Potency [3] | Potency [4] | Potency [5] | Potency [6] | Potency [15] | Potency [7] | Potency [8] | outcome [16] | Potency [9] | Potency [10] | Potency [11] | Potency [12] | Potency [14]

CCCCNc1ccc(C(=O)OCCN(CC)CC)cc1
inactive: Potency [1] | Potency [2] | Potency [3] | Potency [4] | Potency [6] | Potency [17] | Potency [18] | Potency [15] | outcome [16] | Potency [9] | Potency [19] | activity change, positive = activation [20] -11.3% [at 42.5 µM] | Potency [10] | Potency [12] | Potency [13] | Potency [14]

CC(C)O
inactive: Potency [1] | Potency [2] | Potency [3] | Potency [4] | Potency [5] | Potency [6] | Potency [15] | Potency [9] | Potency [10] | Potency [11] | Potency [12] | Potency [13] | Potency [14]

FC(F)(F)c1ccccc1
inactive: Potency [1] | Potency [2] | Potency [3] | Potency [4] | Potency [6] | Potency [17] | Potency [18] | Potency [15] | Potency [7] | Potency [8] | outcome [16] | Potency [9] | Potency [19] | activity change, positive = activation [20] 2.08% | Potency [10] | Potency [11] | Potency [12] | Potency [13] | Potency [14]

CN1[C@@H]2CC[C@H]1CC(OC(=O)c1c[nH]c3ccccc13)C2 (stereo partly specified)
inactive: Potency [1] | Potency [2] | Potency [3] | Potency [4] | Potency [5] | Potency [6] | Potency [15] | Potency [7] | Potency [8] | Potency [9] | Potency [10] | Potency [11] | Potency [12] | Potency [13] | Potency [14]

O=c1oc2c(O)c(O)cc3c(=O)oc4c(O)c(O)cc1c4c23
active: Potency [1] 12 µM
inactive: viability change, negative = cytotoxic [2] -3.24% [at 19 µM] | activity change, negative = cytotoxicity [3] 9.67% [at 19 µM] | activity, negative = inhibition [4] 7.54% [at 19 µM] | activation [5] -0.67% [at 19 µM] | viability change, negative = cytotoxic [6] -7.93% [at 19 µM] | activity change, negative = cytotoxicity [7] 0.799% [at 15.8 µM] | activation [16] -0.716% [at 15.8 µM] | activity, negative = inhibition [19] 4.6% [at 19 µM] | activity change, positive = activation [20] 2.5% [at 19 µM] | activity change, negative = cytotoxicity [10] -9.61% [at 15.8 µM] | activity change, negative = cytotoxic [11] -21.3% [at 15.8 µM] | cytotoxicity [12] 10.4% [at 15.8 µM] | activity change, negative = cytotoxic [13] -12.4% [at 15.8 µM] | cytotoxicity increase [14] 16.8% [at 15.8 µM]

O=C1Nc2ccc([N+](=O)[O-])cc2C1=O
inactive: Potency [1] | Potency [2] | Potency [3] | Potency [4] | Potency [5] | Potency [6] | Potency [15] | Potency [7] | Potency [8] | outcome [16] | Potency [9] | Potency [10] | Potency [12] | Potency [13] | Potency [14]

CCCC(CCC)(C(=O)OCC)C(=O)OCC
inactive: Potency [1] | Potency [2] | Potency [3] | Potency [4] | Potency [5] | Potency [6] | Potency [15] | Potency [8] | outcome [16] | Potency [10] | Potency [11] | Potency [12] | Potency [13] | Potency [14]
